The list is not random: actives were taken first. Their share in the collection is about 1.6%.
KCNQ2 block: rat KCNQ2 potassium channel inhibitors, primary screen, cell-based, CHO-K1, FluxOR thallium flux, B-score; 20 min; stronger effect = lower value; B-score at 10 µM; 1.1% of 310,000 active; Potassium voltage-gated channel subfamily KQT member 2 (Rattus norvegicus), O88943;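 active = fluorescence ratio B-score at most minus 3 library SDs, with starting brightness B-score within 2 library SDs, cut at about -5.5 in these data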
Target sequence (O88943 whole entry, looked up): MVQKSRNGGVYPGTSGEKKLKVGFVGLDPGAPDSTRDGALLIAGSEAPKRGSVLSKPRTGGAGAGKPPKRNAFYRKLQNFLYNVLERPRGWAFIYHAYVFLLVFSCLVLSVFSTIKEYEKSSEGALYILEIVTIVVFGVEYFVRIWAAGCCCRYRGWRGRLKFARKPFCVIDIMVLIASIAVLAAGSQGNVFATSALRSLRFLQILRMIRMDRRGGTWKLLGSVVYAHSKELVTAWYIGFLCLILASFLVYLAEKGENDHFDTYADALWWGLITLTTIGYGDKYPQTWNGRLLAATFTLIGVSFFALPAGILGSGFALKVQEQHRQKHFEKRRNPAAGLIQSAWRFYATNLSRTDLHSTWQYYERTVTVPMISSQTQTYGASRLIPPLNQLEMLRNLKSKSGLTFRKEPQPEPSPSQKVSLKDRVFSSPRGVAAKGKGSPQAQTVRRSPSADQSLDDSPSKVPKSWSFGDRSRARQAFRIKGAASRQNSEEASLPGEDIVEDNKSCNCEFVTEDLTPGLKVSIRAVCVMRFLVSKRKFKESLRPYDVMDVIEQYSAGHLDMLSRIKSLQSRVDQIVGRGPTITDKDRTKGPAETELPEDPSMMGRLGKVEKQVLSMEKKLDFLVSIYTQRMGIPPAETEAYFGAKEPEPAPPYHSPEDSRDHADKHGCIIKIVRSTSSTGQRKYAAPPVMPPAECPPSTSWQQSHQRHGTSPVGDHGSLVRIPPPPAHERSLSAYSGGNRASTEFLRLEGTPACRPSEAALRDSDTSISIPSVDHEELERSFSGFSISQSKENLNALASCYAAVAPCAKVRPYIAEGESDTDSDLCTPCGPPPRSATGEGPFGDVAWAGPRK
KCNQ2 enhance: potentiators of rat KCNQ2 potassium channel | B-score at 10 µM | CHO-K1 KCNQ2, FluxOR thallium flux fluorescence; stronger effect = higher value | AID 2239, 2010 | Potassium voltage-gated channel subfamily KQT member 2 (Rattus norvegicus), O88943 | 0.54% of 310,000 active;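 active = fluorescence ratio B-score at least 3 SD of library B-scores, with initial fluorescence B-score within 3 of them, cut at about 5.3 in these data; same plate scores as AID 2156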;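 also: B-score of peak minus minimum over baseline fluorescence ratio after K+ and Tl+ stimulus; positive B-score means potentiation of KCNQ2 with more thallium influx and brighter signal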
Hits are given with their value; - = inactive; . = not tested or not shown.

SMILES | KCNQ2 block | KCNQ2 enhance
CC(C)(C)N(NC(=O)OCc1ccccc1)C(=O)c1ccccc1Cl | - | 7.66
CC(C)c1ccc(/C=C/C(=O)n2nnc3ccccc32)cc1 | -6.21 | -
CCOC(=O)c1cc2c(s1)-c1c(C)cccc1OC2 | - | .
Cc1ccc(S(=O)(=O)NCc2ccccc2C)cc1 | - | .
COc1ccc(Cl)cc1C(=O)Nc1ccccc1N1CCN(C)CC1 | - | .
OCCNCCNCc1ccccc1OCc1ccccc1 | - | .
COc1ccccc1CN1CC(C(=O)NCCn2ccc(C)n2)CCC1=O (stereo not given) | - | .
CC(C)[C@@H]1CC[C@@H](C)c2c(-c3ccccc3)n[nH]c21 | -7.2 | -
Nc1ccccc1-n1c(=O)n(Cc2ccccc2F)c(=O)c2[nH]cnc21 | - | -
O=C(CSc1nccc(-c2cccs2)n1)Nc1ccc(Cl)cc1 | - | -
CC(OC(=O)c1ccccc1NS(=O)(=O)c1cccc(C(F)(F)F)c1)C(=O)N(C)Cc1ccccc1 (stereo not given) | -6.5 | -
Cc1ccc(C(=O)NCc2ccccn2)cc1S(=O)(=O)N1CCCCC1 | - | -
COc1ccccc1OCC(=O)NCCSCc1ccc(Cl)cc1 | -5.6 | -
COc1cccc(CN2CC(C(=O)N3CCOCC3)CCC2=O)c1 (stereo not given) | - | .
COc1ccc(/C=C/C(=O)c2ccccc2)cc1COc1ccccc1F | -7.58 | -
O=C(Nc1cccc(C(F)(F)F)c1)Oc1ccc(Cl)c2cccnc12 | - | 5.7
Cc1cc(=O)oc2cc(NC(=S)NNC(=O)c3c(Cl)cnn3C)ccc12 | - | -
Cc1ccc(NC(=S)N(Cc2ccco2)C(C)c2cccs2)c(Cl)c1 (stereo not given) | -6.2 | -
CC(=O)c1c(N2CCCC2)[nH]c(-c2ccccc2)nc1=S | - | -
CC(=O)Nc1cc(C(F)(F)F)ccc1N1CCOCC1 | - | -
COc1cccc(/C=N/NC(=O)CSc2ccccc2C)c1O | - | 9.4
CCN(C(=O)CSc1ncnc2sc(C)c(C)c12)C1CCS(=O)(=O)C1 (stereo not given) | - | .
Cc1ccc2c(CC(=O)NNC(=O)c3ccccc3O)coc2c1 | - | .
Cc1ccccc1NC(=S)N(C)Cc1cn(C)c2ccccc12 | - | -
Cc1ccc(N(CC(O)Cn2c3ccccc3c3ccccc32)S(C)(=O)=O)cc1 (stereo not given) | - | .
SMILES | KCNQ2 block | KCNQ2 enhance
O=C(O)c1cc(Cl)c2c(c1)OCO2 | - | .
COc1ccc2c(c1)sc(=N)n2C | - | -
Cc1ccc(NC(=O)C(c2ccccc2)C2CCCC2)cc1 (stereo not given) | - | .
COc1cc(C2=NOC(C(=O)N3CCN(c4ccc(F)cc4)CC3)C2)cc(OC)c1OC (stereo not given) | - | .
CC(=O)c1ccc(OC(=O)c2nc(-c3ccccc3)oc2C)cc1 | - | -
COc1ccc(CCNC(=O)c2ccccc2N(C)S(=O)(=O)c2ccccc2)cc1 | - | -
COc1cccc(C(=O)Nc2cccc3ccccc23)c1 | - | .
Cc1ccc(-n2c(C)cc(C(=S)N3CCOCC3)c2C)cc1C | -7.4 | -
CC1(C(=O)OCC(=O)NNC(=O)COc2ccc(Cl)cc2)CC1(Cl)Cl (stereo not given) | - | .
CC(C)(C)NC(=S)NC(=O)C12CCC3CC(CC(C3)C1)C2 | -5.66 | -
COc1ccccc1N1CCN(CCN2C(=O)C3CCCN3C2=O)CC1 (stereo not given) | - | .
CCn1c2c(c(=N)c3c1CCC3)CCCC2 | - | -
COc1cccc(CNS(=O)(=O)c2cc3c4c(c2)CCN4C(=O)CC3)c1 | - | .
C/C=C/c1ccc(OCCCCOc2ccccc2C(C)=O)c(OC)c1 | -7.5 | -
COc1ccc(C(CC(=O)NC(C)c2ccc(-c3ccccc3)cc2)NC(C)=O)cc1 (stereo not given) | - | .
CCOC(=O)CSc1nc2ccccc2c(=O)n1C1CCCC1 | -5.75 | -
Cc1ccc(S(=O)(=O)CCC(=O)c2ccc(F)cc2)cc1 | - | .
CCC(NS(=O)(=O)c1ccc2c(c1)Cc1cc(S(=O)(=O)NC(CC)C(=O)O)ccc1-2)C(=O)O (stereo not given) | - | .
CC(C)(C)NC(=S)NC(C)(C)C | - | -
Cc1ccc(C)c(NS(=O)(=O)c2cc(C(=O)Nc3ccccc3-c3ccccc3)ccc2Cl)c1 | -7.09 | -
Cn1c(SCC(=O)c2ccccc2)nnc1-c1ccc(O)cc1 | - | -
CC(=O)n1c(-c2ccccc2)c(CO)c2ccccc21 | - | -
Cc1ccc(-c2nnn(CC(=O)N(CCN3CCOCC3)C(C(=O)NC(C)(C)C)c3ccc(C)o3)n2)cc1 (stereo not given) | -6.05 | -
Cc1ccc(O)c(C(CC(=O)NCc2ccco2)c2ccccc2)c1 (stereo not given) | - | 15.9
